# Measured values published in ChEMBL document CHEMBL3988442, “University of Dundee, Small-Polar-MMV Screening Library” (2021).
# Molecular target: T1, Methionyl-tRNA synthetase, putative (Leishmania donovani (strain BPK282A1)) (UniProt E9BF75)
# T1 sequence (whole entry): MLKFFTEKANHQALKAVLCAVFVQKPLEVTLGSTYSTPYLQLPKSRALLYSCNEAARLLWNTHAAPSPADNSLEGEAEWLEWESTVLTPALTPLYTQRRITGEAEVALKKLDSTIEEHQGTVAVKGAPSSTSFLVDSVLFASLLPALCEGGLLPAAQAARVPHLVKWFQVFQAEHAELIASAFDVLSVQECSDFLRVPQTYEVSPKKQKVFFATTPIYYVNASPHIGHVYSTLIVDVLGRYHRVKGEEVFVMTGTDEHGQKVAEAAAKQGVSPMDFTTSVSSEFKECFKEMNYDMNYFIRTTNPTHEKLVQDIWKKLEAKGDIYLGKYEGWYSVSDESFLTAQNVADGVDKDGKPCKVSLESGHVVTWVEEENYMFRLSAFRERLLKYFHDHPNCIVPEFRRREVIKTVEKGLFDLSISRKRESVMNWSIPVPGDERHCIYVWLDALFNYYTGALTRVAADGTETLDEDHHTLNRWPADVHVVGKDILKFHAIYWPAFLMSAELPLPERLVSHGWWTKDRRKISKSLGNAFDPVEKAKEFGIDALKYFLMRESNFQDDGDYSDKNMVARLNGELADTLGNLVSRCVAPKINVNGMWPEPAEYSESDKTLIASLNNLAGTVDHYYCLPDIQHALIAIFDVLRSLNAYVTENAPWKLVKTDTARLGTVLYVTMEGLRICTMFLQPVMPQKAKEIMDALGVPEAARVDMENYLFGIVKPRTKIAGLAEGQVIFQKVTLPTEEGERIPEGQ
# Assay: Leishmania donovani Methionine tRNA synthetase (LdMetRS):v7. Dose response assay
# Format: functional
# Parameters: conc 80 nM, time 150 minutes
smiles,measurement,setting,value
CC(C)C[C@H](N)COc1ccccc1-c1ccccn1,PXC50,MAX_EFFECT 10.44776119,< 4
same,PXC50,MAX_EFFECT 11.38716356,< 4
CCn1cc(-c2cc(C(F)(F)F)nc(NC3CCCC3)n2)c(C)n1,PXC50,MAX_EFFECT 6.788511749,< 4
same,PXC50,MAX_EFFECT 7.571801567,< 4
Cc1nc(N(C)CC(=O)N(C)C)c2c(-c3ccccc3)csc2n1,PXC50,MAX_EFFECT 5.289672544,< 4
same,PXC50,MAX_EFFECT 6.361323155,< 4
COc1ccc(-c2cc(C(F)(F)F)nc(N3CCCC3)n2)cc1,PXC50,MAX_EFFECT 5.85106383,< 4
same,PXC50,MAX_EFFECT 7.772020725,< 4
CN(c1ncnc2c1CCC2)C1CCCN(c2cccnn2)C1 (stereo not given),PXC50,MAX_EFFECT 11.7370892,< 4
same,PXC50,MAX_EFFECT 15.37037037,< 4
Cc1sc2nc(CN3CCOCC3)nc(NS(C)(=O)=O)c2c1C,PXC50,MAX_EFFECT 10.38251366,< 4
same,PXC50,MAX_EFFECT 12.29946524,< 4
CN(CCO)c1nc(-c2cccs2)nc2sc3c(c12)CCCC3,PXC50,MAX_EFFECT 31.46666667,< 4
same,PXC50,MAX_EFFECT 36.50793651,< 4
CN(C)CCNC(=O)c1ccc2ccc(N3CCN(S(C)(=O)=O)CC3)n2c1,PXC50,"BOTTOM 0.033, HILLSLOPE 2.605738827, MAX_EFFECT 55.98086124, TOP 56.52145989",4.84
same,PXC50,"BOTTOM -2.072944034, HILLSLOPE 2.61914663, MAX_EFFECT 60.32906764, TOP 62.06864911",4.75
COCCNc1nc(-c2cccnc2)nc2sc(C)c(C)c12,PXC50,"BOTTOM 0.74162584, HILLSLOPE 1.235225767, MAX_EFFECT 62.1761658, TOP 100.0",4.17
same,PXC50,"BOTTOM 1.893882354, HILLSLOPE 1.640156685, MAX_EFFECT 57.9787234, TOP 75.89886764",4.31
COCCNc1nc(-n2nc(C)cc2C)nc2sc3c(c12)CCCC3,PXC50,"BOTTOM 1.301145561, HILLSLOPE 1.464534306, MAX_EFFECT 52.38095238, TOP 100.0",4.33
same,PXC50,"BOTTOM -0.0791, HILLSLOPE 1.372664479, MAX_EFFECT 81.02766798, TOP 100.0",4.48
N[C@H](COc1cccc(F)c1Oc1ccc(Cl)cc1)c1ccccc1,PXC50,"BOTTOM 4.511954534, HILLSLOPE 1.875524354, MAX_EFFECT 67.28778468, TOP 93.68195714",4.2
same,PXC50,"BOTTOM -3.133728258, HILLSLOPE 1.050142996, MAX_EFFECT 53.9445629, TOP 100.0",4.1
N[C@H](COc1cccc(F)c1Oc1ccc(Cl)cc1)CC1CCCCC1,PXC50,"BOTTOM 8.516712257, HILLSLOPE 1.897669447, MAX_EFFECT 94.20289855, TOP 100.0",4.49
same,PXC50,"BOTTOM 8.547488971, HILLSLOPE 2.365761437, MAX_EFFECT 99.14712154, TOP 101.5267465",4.51
Cc1sc2nc(C(F)(F)F)nc(N3CCC(NS(C)(=O)=O)CC3)c2c1C,PXC50,MAX_EFFECT 0.0,< 4
same,PXC50,MAX_EFFECT 1.305483029,< 4
Cc1cc2c(N3CCOCC3)nc(-c3cccnc3)nc2s1,PXC50,MAX_EFFECT 2.18579235,< 4
same,PXC50,MAX_EFFECT 5.347593583,< 4
Cc1nc(N2CCN(C3CCOCC3)CC2)c2ccsc2n1,PXC50,MAX_EFFECT 2.659574468,< 4
same,PXC50,MAX_EFFECT 4.663212435,< 4
COCCNc1ccc2ncc(-c3ccc4onc(N)c4c3)n2n1,PXC50,MAX_EFFECT 3.125,< 4
same,PXC50,MAX_EFFECT 3.947368421,< 4
Cn1cc(CN2CCC(F)(F)C3(CCN(c4cccnc4)C3)C2)cn1 (stereo not given),PXC50,MAX_EFFECT 3.888888889,< 4
same,PXC50,MAX_EFFECT 8.450704225,< 4
CCc1cc2c(NC(C(=O)O)C(C)C)nc(C)nc2s1 (stereo not given),PXC50,MAX_EFFECT 5.866666667,< 4
same,PXC50,MAX_EFFECT 8.994708995,< 4
Nc1cc(O)c(Cl)cc1Cl,PXC50,MAX_EFFECT 7.034220532,< 3
same,PXC50,MAX_EFFECT 11.44708423,< 3
CC(=O)N1CCN(c2nc(C(F)(F)F)nc3sc(C)c(C)c23)CC1,PXC50,MAX_EFFECT 7.310704961,< 4
same,PXC50,MAX_EFFECT 8.093994778,< 4
Cc1ccc(-c2cc(C(F)(F)F)nc(NCCCN(C)C)n2)cc1,PXC50,MAX_EFFECT 7.446808511,< 4
same,PXC50,MAX_EFFECT 8.808290155,< 4
Cc1cc2c(N3CCCC3)nc(-c3cccnc3)nc2s1,PXC50,MAX_EFFECT 8.196721311,< 4
same,PXC50,MAX_EFFECT 10.16042781,< 4
O=C(c1cc[nH]n1)N1CCC(F)(F)C2(CCN(c3ccccn3)C2)C1 (stereo not given),PXC50,MAX_EFFECT 8.450704225,< 4
same,PXC50,MAX_EFFECT 10.92592593,< 4
COC(=O)c1sc2nc(C)nc(N(C)Cc3cc(C)on3)c2c1C,PXC50,MAX_EFFECT 8.556149733,< 4
same,PXC50,MAX_EFFECT 12.02185792,< 4
Cc1sc2nc(CCN)nc(N(CCN(C)C)CC3CCCO3)c2c1C (stereo not given),PXC50,MAX_EFFECT 8.838383838,< 4
same,PXC50,MAX_EFFECT 10.20408163,< 4
FC1(F)CCN(c2ccccc2)CC12CCN(c1ncccn1)C2 (stereo not given),PXC50,MAX_EFFECT 8.920187793,< 4
same,PXC50,MAX_EFFECT 12.40740741,< 4
CCc1nc(NC(C(=O)O)C(C)C)c2cc(CC)sc2n1 (stereo not given),PXC50,MAX_EFFECT 9.289617486,< 4
same,PXC50,MAX_EFFECT 12.29946524,< 4
CCc1nc(-n2nc(C)cc2N)c2c3c(sc2n1)CCCC3,PXC50,MAX_EFFECT 9.836065574,< 4
same,PXC50,MAX_EFFECT 10.69518717,< 4
Cc1nc(N(C)CC(=O)Nc2cc(C)on2)c2c3c(sc2n1)CCC3,PXC50,MAX_EFFECT 9.844559585,< 4
same,PXC50,MAX_EFFECT 10.63829787,< 4
Cc1ccc(N2CCC3(CN(Cc4ccncc4)CCC3(F)F)C2)nn1 (stereo not given),PXC50,MAX_EFFECT 9.977324263,< 4
same,PXC50,MAX_EFFECT 11.58878505,< 4
